Drawing on PubChem BioAssay, this text covers z-score and composite z-score for 8 molecules.

The nature of assay [1]: compound effects on lung adenocarcinoma cell viability – A549, calcein-AM fluorescence, 48 h, basal, profiling panel (AID 1162). Note: test concentration not given here. The conditions noted are these: higher = more signal.
Assay [2] in a line: compound effects on differentiated 3T3-L1 adipocyte viability – cell-based, 3T3-L1 adipocytes, calcein-AM fluorescence, 48 h, basal, profiling panel (AID 1163). Note: test concentration not given here. Particulars: 3T3-L1 adipocytes viability, higher = more signal.
Assay [3] is described as follows: compound effects on hepatocellular carcinoma cell viability – HepG2, calcein-AM fluorescence, 48 h, basal, profiling panel (AID 1164). Note: test concentration not given here. The conditions noted are these: higher = more signal.
Assay [4] in a line: compound effects on multiple myeloma cell viability – MM1S, calcein-AM fluorescence, 48 h, basal, profiling panel (AID 1165). Note: test concentration not given here. The conditions noted are these: higher = more signal.
The nature of assay [5]: calcein-AM signal in unstimulated myeloma cells – cell-based, calcein-AM fluorescence, 48 h, PK04 Diversity Set, profiling panel (AID 1166).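 Note: cells grown under basal conditions without added stimulus; test concentration not given here.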 The conditions noted are these: RPMI8226 myeloma viability, higher = more signal.
Assay [6] in a line: JC-1 mitochondrial signal, unstimulated HepG2 cells – cell-based, JC-1 fluorescence, 24 h, 100 nL compound, profiling panel (AID 1167). Note: test concentration not given here. Particulars: HepG2 mitochondrial potential, higher = more signal.
The nature of assay [7]: JC-1 mitochondrial signal, unstimulated adipocytes – cell-based, JC-1 fluorescence, 3T3-L1 adipocytes, 24 h, 100 nL compound, profiling panel (AID 1168). Note: test concentration not given here. The conditions noted are these: JC-1 mitochondrial fluorescence, higher = more signal, called active from +8 up or from −8 down.
A short description of assay [8]: JC-1 mitochondrial signal, unstimulated myeloma cells – cell-based, JC-1 fluorescence, RPMI8226, 24 h, 100 nL compound, profiling panel (AID 1169). Note: test concentration not given here. Particulars: JC-1 mitochondrial potential fluorescence, higher = more signal.
The nature of assay [9]: JC-1 mitochondrial signal, unstimulated MM1S myeloma – cell-based, JC-1 fluorescence, 24 h, 100 nL compound, profiling panel (AID 1170). Note: test concentration not given here. Particulars: MM1S mitochondrial potential, higher = more signal.
The nature of assay [10]: resazurin metabolic signal in A549 cells – cell-based, resazurin fluorescence, 24 h, PK04 Diversity Set, profiling panel (AID 1171). Note: test concentration not given here. Particulars: A549 viability, higher = more signal, called active from +8 up or from −8 down. For orientation: The colour change of resazurin is a common sign of viable cells or microbes.
Assay [11] in a line: resazurin metabolic signal in HepG2 cells – cell-based, resazurin fluorescence, 24 h, PK04 Diversity Set, profiling panel (AID 1172). Note: test concentration not given here. Particulars: HepG2 viability, higher = more signal.
Assay [12] can be described thus: budding yeast growth changes without added modifier – OD600, strain BY4716, 24 h, basal condition, primary screen (AID 1173). Particulars: S. cerevisiae BY4716 growth, OD600, 24 h; higher = more signal, called active from +8 up or from −8 down.
A short description of assay [13]: viability profiling in MM1S myeloma cells – cell-based, resazurin fluorescence, basal, 24 h, PK04 Diversity Set, profiling panel (AID 1174). Note: test concentration not given here. The conditions noted are these: higher = more signal, called active from +8 up or from −8 down.
Assay [14] concerns the target Dihydroorotate dehydrogenase (quinone), mitochondrial (Plasmodium falciparum (isolate 3D7)) (UniProt Q08210). The experiment in a line: inhibition of P. falciparum DHODH – biochemical, C-terminal His tag, absorbance 600 nm, primary screen (AID 1175).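 Note: recombinant parasite enzyme with a five histidine tag at its C terminus; test concentration not given here.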 The conditions noted are these: PfDHODH enzyme, DCIP absorbance 600 nm; higher = more signal, called active from +8 up or from −8 down.

Assay [15] is described as follows: inhibition of PAO1 biofilm formation – strain PAO1, LB-PBS medium, absorbance 600 nm, primary screen (AID 1176). Note: test concentration not given here. The conditions noted are these: P. aeruginosa PAO1 growth/biofilm, A600, 12 h; higher = more signal.
A short description of assay [16]: growth modulation of vineyard yeast isolate – strain RM11-1a, OD600, basal, 24 h, primary screen (AID 1177).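 Note: cultures grown under basal conditions with no added stressor; test concentration not given here.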 Particulars: S. cerevisiae RM11-1a growth, OD600, 24 h; higher = more signal, called active from +8 up or from −8 down.
The nature of assay [17]: growth of efflux-deficient E. coli DRC39 – strain DRC39, OD650, 24 h, E. coli filamentation inducers, primary screen (AID 1178).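 Note: growth measured as culture turbidity by optical density at 650 nm; test concentration not given here.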 The conditions noted are these: E. coli DRC39 acrAB, higher = more signal, called active from +8 up or from −8 down.
Assay [18] in a line: growth of efflux-deficient E. coli DRC39 – strain DRC39, OD650, 48 h, E. coli filamentation inducers, primary screen (AID 1179).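 Note: screen aims at cell division blockers that make cells filament.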 Particulars: E. coli DRC39 delta-acrAB growth, higher = more signal, called active from +8 up or from −8 down.
Assay [19] in a line: viability profiling in RPMI8226 myeloma cells – cell-based, resazurin fluorescence, basal, 24 h, PK04 Diversity Set, profiling panel (AID 1180).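 Note: RPMI8826 multiple myeloma cell line at 5000 cells per well; test concentration not given here.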 The conditions noted are these: higher = more signal.
The target of assay [20] is E3 ubiquitin-protein ligase XIAP (Homo sapiens) (UniProt P98170). The experiment in a line: small molecules binding XIAP protein – biophysical, small-molecule microarray, fluorescence 635 nm, primary screen (AID 1181).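 Note: score merges 667 nm emission and signal to noise over triplicate slides.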 Particulars: higher = more signal.

Structures are written as SMILES. Calls of active or inactive are those of the source. Unless noted, the rule behind the calls is not given here.

Chain of Dihydroorotate dehydrogenase (quinone), mitochondrial (Plasmodium falciparum (isolate 3D7)) (Q08210 whole entry, looked up): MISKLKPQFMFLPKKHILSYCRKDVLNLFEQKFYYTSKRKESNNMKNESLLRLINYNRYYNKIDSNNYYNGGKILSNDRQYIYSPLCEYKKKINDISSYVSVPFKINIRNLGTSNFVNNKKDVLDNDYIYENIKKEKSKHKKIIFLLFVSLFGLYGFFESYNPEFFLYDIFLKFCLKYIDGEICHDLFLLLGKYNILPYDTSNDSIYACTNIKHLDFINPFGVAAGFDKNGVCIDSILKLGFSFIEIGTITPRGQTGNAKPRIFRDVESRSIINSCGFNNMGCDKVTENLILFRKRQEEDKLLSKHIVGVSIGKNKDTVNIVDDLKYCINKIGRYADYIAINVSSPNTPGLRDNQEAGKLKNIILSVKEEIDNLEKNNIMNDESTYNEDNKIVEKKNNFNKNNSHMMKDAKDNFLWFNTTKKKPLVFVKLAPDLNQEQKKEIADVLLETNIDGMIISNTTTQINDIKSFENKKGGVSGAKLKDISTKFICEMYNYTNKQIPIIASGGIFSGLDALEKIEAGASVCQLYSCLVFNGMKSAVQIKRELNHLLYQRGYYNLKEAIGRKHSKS
Chain of E3 ubiquitin-protein ligase XIAP (Homo sapiens) (P98170 whole entry, looked up): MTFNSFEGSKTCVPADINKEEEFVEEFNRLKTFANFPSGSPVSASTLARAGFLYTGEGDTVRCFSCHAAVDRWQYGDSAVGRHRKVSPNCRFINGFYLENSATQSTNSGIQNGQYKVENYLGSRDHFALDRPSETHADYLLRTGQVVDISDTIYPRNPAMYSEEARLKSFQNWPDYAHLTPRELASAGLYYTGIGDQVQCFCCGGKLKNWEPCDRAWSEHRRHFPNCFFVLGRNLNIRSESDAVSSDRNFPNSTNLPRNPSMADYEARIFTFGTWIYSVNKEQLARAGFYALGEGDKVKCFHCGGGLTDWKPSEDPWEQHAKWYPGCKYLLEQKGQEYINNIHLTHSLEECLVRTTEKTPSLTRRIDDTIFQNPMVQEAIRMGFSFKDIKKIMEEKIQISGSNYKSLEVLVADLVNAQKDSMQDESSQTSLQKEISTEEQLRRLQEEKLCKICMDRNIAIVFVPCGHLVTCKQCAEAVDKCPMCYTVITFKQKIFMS

As to `C=CCOC(=O)[C@H]1[C@@H]2C(=O)O[C@@H](c3ccccc3)[C@@H](c3ccccc3)N2[C@@H](c2ccc(OCCOC(=O)[C@@H]3C[C@@H]4C(=O)N5CCC[C@H]5C(=O)N4[C@@H]3c3ccc(O)cc3)cc2)[C@]12C(=O)Nc1ccccc12`, the z-score in assay [1] is 0.924; in assay [2] it was 0.038; in assay [3], -0.139; in assay [4] it was 0.603; in [5], 0.876; in [6] it was -1.42. Further, the z-score is 1.74 (inactive) in [7]; -0.212 in assay [8]; -0.786 in [9]; 0.362 (inactive) in assay [10]; 0.196 in assay [11]; 0.865 (inactive) in assay [12]. Also, the z-score in [13] is 0.841 (inactive); in assay [15], 0.957 (inactive); in assay [16], 2.73 (inactive); in assay [17], 0.468 (inactive); in assay [18] it was 0.971 (inactive); in assay [19] it was 1.71. Also, the composite z-score in assay [14] is -0.379 (inactive); in assay [20], 0.224.

In the case of `O=C/C=C/c1ccc2c(c1)OCO2`, the z-score in assay [1] was 0.115; in [2] it was 0.327; in [3] it was 0.782; in assay [4], -0.251; in assay [5], 0.658; in assay [6] it was 1.4. The z-score in assay [7] was -0.0743 (inactive); in assay [8], 0.365; in assay [9], 0.386; in assay [10], -0.362 (inactive); in assay [11], 0.134; in assay [12], -12.8 (active). In addition, the z-score was -0.155 (inactive) in assay [13]; 0.227 (inactive) in assay [15]; -1.87 (inactive) in assay [16]; -1.34 (inactive) in assay [17]; 0.594 (inactive) in [18]; -0.211 in assay [19]. The composite z-score in assay [14] was -1.32 (inactive); in [20], -0.118.

Regarding `COc1ccccc1CN1C(=O)c2ccccc2[C@@H](C(=O)NCCN2CCOCC2)[C@@H]1c1ccc(CO)cc1`, the z-score in [1] was 0.61; in assay [2], 0.0251; in assay [3] it was 0.556; in assay [4], -0.231; in assay [5] it was -0.55; in [6], 2.15. In addition, the z-score in [7] was 0.364 (inactive); in assay [8], 0.711; in assay [9], -0.691; in assay [10], 1.33 (inactive); in assay [11] it was 0.505; in assay [12], -0.248 (inactive). Moreover, the z-score in assay [13] is -0.0527 (inactive); in [15], 1.56 (inactive); in assay [16], -0.0436 (inactive); in [17], 0.187 (inactive); in assay [18], -0.0251 (inactive); in [19], 0.154. For the same molecule, the composite z-score in assay [14] is 0.249 (inactive); in assay [20], 0.101.

As to `CC(C)N1CC=CC23O[C@@H]4C=CCOC(=O)[C@@H]4[C@H]2C(=O)N(CCO)[C@@H]3C1=O` (stereo not given in full), the z-score in [1] was -0.237; in assay [2], 0.253; in [3] it was -0.166; in assay [4] it was 1.07; in assay [5], -0.761; in assay [6] it was -0.38. In addition, the z-score is 0.0611 (inactive) in [7]; 0.223 in assay [8]; -0.797 in [9]; 0.336 (inactive) in assay [10]; 0.545 in [11]; 0.684 (inactive) in assay [12]. In addition, the z-score in [13] is 0.813 (inactive); in [15] it was 0.0683 (inactive); in [16], 0.445 (inactive); in [17] it was 0.173 (inactive); in [18] it was 0.0539 (inactive); in [19] it was 0.393. Further, the composite z-score was -1.12 (inactive) in assay [14] and 0.0368 in [20].

For `COCCOC(=O)N1C(=O)[C@@]2(c3ccccc31)[C@H](C(=O)Nc1nc3ccccc3s1)[C@H]1C(=O)O[C@H](c3ccccc3)[C@H](c3ccccc3)N1[C@@H]2c1ccc(OCCO)cc1`, the z-score in assay [1] was -0.257; in [2] it was 1.73; in assay [3] it was -1.23; in assay [4], -2.13; in assay [5], -1.62; in assay [6], -3.14. Further, the z-score was 1.68 (inactive) in assay [7]; -0.806 in [8]; -1.57 in assay [9]; 0.18 (inactive) in [10]; 0.353 in assay [11]; 1.42 (inactive) in [12]. Further, the z-score in assay [13] was -0.477 (inactive); in [15], 3.49 (inactive); in assay [16], 1.75 (inactive); in assay [17], 0.0253 (inactive); in assay [18], -0.383 (inactive); in [19], -0.162. Also, the composite z-score in [14] is -0.691 (inactive); in assay [20], 0.0641.

For `COCCOC(=O)N1C(=O)[C@@]2(c3cc(C#CCC(C(=O)OC)C(=O)OC)ccc31)[C@H](c1ccc(O)cc1)N1[C@H](c3ccccc3)[C@H](c3ccccc3)OC(=O)[C@H]1[C@@H]2C(N)=O`, the z-score in [1] was -0.78; in assay [2] it was 0.618; in [3] it was -0.568; in [4], -2.89; in assay [5], -3.48; in assay [6], -1.63. Besides, the z-score in assay [7] is -0.791 (inactive); in [8] it was -0.799; in assay [9], 0.0557; in assay [10], -0.195 (inactive); in assay [11], -0.2; in [12] it was -0.235 (inactive). Further, the z-score was -0.0347 (inactive) in assay [13]; 1.28 (inactive) in assay [15]; 0.332 (inactive) in assay [16]; -0.319 (inactive) in assay [17]; -0.586 (inactive) in assay [18]; -0.777 in assay [19]. Also, the composite z-score in assay [14] is -0.181 (inactive); in assay [20], 0.098.

With `O=C1O[C@H](c2ccccc2)[C@H](c2ccccc2)N2[C@H]1[C@@H](C(=O)N1CCN(c3ncccn3)CC1)[C@]1(C(=O)Nc3ccccc31)[C@H]2c1ccc(OCCO)cc1`, the z-score in assay [1] is 0.404; in [2], 1.35; in [3], 0.121; in assay [4], 0.0498; in [5], -2.17; in assay [6], -0.592. Also, the z-score in assay [7] is 1.53 (inactive); in [8] it was -1.16; in assay [9], -0.537; in [10], 1.18 (inactive); in assay [11], 1.42; in [12], 1.4 (inactive). In addition, the z-score is 0.792 (inactive) in assay [13]; 1.55 (inactive) in [15]; 1.81 (inactive) in assay [16]; 0.774 (inactive) in [17]; 0.0049 (inactive) in assay [18]; 0.368 in assay [19]. Also, the figures for the composite z-score in [14] and in assay [20] were 1.12 (inactive) and 0.109, respectively.

As to `CCOC(=O)[C@H]1C[C@H]2O[C@@]23C[C@H]1C(=O)N1CCCC1[C@@H]3O[Si](C)(C)C(C)(C)C` (stereo not given in full), the z-score was -0.486 in assay [1]; 0.729 in assay [2]; -0.154 in [3]; -0.337 in assay [4]; -0.5 in assay [5]; -0.625 in [6]. Also, the z-score in assay [7] is -0.166 (inactive); in assay [8], -0.366; in assay [9] it was 0.193; in [10], -0.456 (inactive); in assay [11] it was -0.332; in [12], -4.67 (inactive). Further, the z-score in assay [13] is -0.88 (inactive); in assay [15] it was 0.367 (inactive); in assay [16], -0.521 (inactive); in [17], -0.205 (inactive); in [18], -0.595 (inactive); in assay [19], 0.0096. Besides, the composite z-score in assay [14] was -0.17 (inactive); in assay [20], -0.083.
